According to PubChem BioAssay (Tox21):
Records with an inconclusive call do not appear. Active and inactive are the calls of the source. Unless noted, calls come from the whole dose curve; as a rule, active = well fitted curve in the direction sought with a large enough effect in the repeat runs; inconclusive = weak or mixed curves; inactive = no such curve, though single readings can be large; an effect the other way counts as inactive or inconclusive.

Assays:
[1] = qHTS assay to identify small molecule agonists or antagonists of the thyroid stimulating hormone receptor (TSHR) signaling pathway - wild type cell line counter screen (AID 1259384; calls by dose curve)
Outline: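 Wild-type HEK293 cells were plated 18 h at 37 C/5% CO2, pin-dosed with compound plus Ro20-1724 medium, held 30 min at room temperature, then given cAMP-d2 and anti-cAMP-cryptate; fluorescence was read after 1 h. Fifteen concentrations, triplicate.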

[2] = target: Thyrotropin receptor (Homo sapiens) (UniProt P16473); experiment: qHTS assay to identify small molecule antagonists of the thyroid stimulating hormone receptor (TSHR) signaling pathway (AID 1259385; calls by dose curve; note: nearly all actives have a fitted effect of over 20% in size)
Outline: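 TSHR-HEK293 cells were plated and held 18 h at 37C/5% CO2, then given compound plus Ro20-1724 and stimulated with TSH at 1.5 ng/mL final. After 30 min at room temperature, cAMP was detected with cAMP-d2/anti-cAMP-cryptate (1 h) by fluorescence.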

[3] = qHTS assay to identify small molecule agonists of the estrogen receptor alpha (ER-alpha) signaling pathway in the presence of an antagonist - cell viability counter screen (AID 1259386);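 note: series mostly up to about 92 µM; cells exposed to compounds for 22 h at 37 °C before the viability read; nearly all actives have a fitted effect of over 30% in size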
Outline: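 ICI-182,780 at 10.0nM final accompanies the compound titration (15 concentrations, 22hr, 37C) on VM7Luc4E2 cells. The CellTiter-Fluor fluorescence readout runs in the same wells as the luciferase assay.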

[4] = target: Progesterone receptor (Homo sapiens) (UniProt P06401); experiment: qHTS assay to identify small molecule agonists of the progesterone receptor (PR) signaling pathway (AID 1346784; calls by dose curve; note: nearly all actives have a fitted effect of over 30% in size)
Outline: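 Seed PR-UAS-bla HEK 293T cells (2% charcoal-stripped FBS), incubate 6 hr at 37C; add compounds in DMSO, 16 hr at 37C; add LiveBLAzer B/G substrate, 2 hr RT; read fluorescence intensity.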

[5] = target: Progesterone receptor (Homo sapiens) (UniProt P06401); experiment: qHTS assay to identify small molecule antagonists of the progesterone receptor (PR) signaling pathway (AID 1346795; active = well fitted inhibition curve with a large enough effect in the signal ratio in the repeat runs, not every such curve was filed as active; the % refers to the signal ratio)
Outline: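 Screening used a GripTite HEK293T line with PR-responsive UAS-beta-lactamase. Cells were challenged with compound in the presence of 1 nM R5020 final for 16 hr at 37C; B/G FRET substrate, 2 hr room temperature, fluorescence.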

[6] = qHTS assay to identify small molecule antagonists of the progesterone receptor (PR) signaling pathway - cell viability counter screen (AID 1346798); note: series mostly up to about 92 µM; nearly all actives have a fitted effect of over 50% in size
Outline: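 Measures cytotoxicity in parallel with the PR antagonist reporter read: HEK293T PR-UAS-bla cells get compound and R5020 for 16 hr, and remaining viable cells are quantified by CellTiter-Glo luminescence.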

[7] = qHTS assay to identify small molecule agonists of the progesterone receptor (PR) signaling pathway - cell viability counter screen (AID 1346799; calls by dose curve; note: nearly all actives have a fitted effect of over 45% in size)
Outline: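 Using the same plates as the PR reporter screen, HEK293T PR-UAS-bla cells received compounds for 16 hr at 37C and were then lysed with CellTiter-Glo; luminescence was read 30 min later at room temperature.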

[8] = qHTS assay to identify small molecule antagonists of the TGF-beta/Smad signaling pathway - cell viability counter screen (AID 1346824); note: nearly all actives have a fitted effect of over 50% in size
Outline: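 SBE-bla HEK 293T cells were plated overnight at 37 C, then given compounds in DMSO plus TGF-beta1 (added as 0.25 ng/mL solution) for 5 hr. After the bla read, CellTiter-Glo was added to the same wells and luminescence read after 30 min at room temperature.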

[9] = qHTS assay to identify small molecule agonists of the TGF-beta/Smad signaling pathway - cell viability counter screen (AID 1346829); note: top concentration of the series differs between compounds; nearly all actives have a fitted effect of over 45% in size
Outline: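 Tox21 qHTS format: SBE-bla HEK 293T cells treated with DMSO-dissolved compounds for 5 hr; CellTiter-Glo luminescence after 30 min at room temperature.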

[10] = qHTS assay to identify small molecule agonists of the TGF-beta/Smad signaling pathway (AID 1346859; active = well fitted activation curve with a large enough effect in the signal ratio in the repeat runs, not every such curve was filed as active; the % refers to the signal ratio; note: series mostly up to about 77 µM)
Outline: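 Beta-lactamase reporter activity downstream of Smad binding elements was measured in stably transfected HEK 293T cells; compounds were incubated for 5 hr, substrate for 2 hr at room temperature.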

[11] = target: Thyrotropin-releasing hormone receptor (Homo sapiens) (UniProt P34981); experiment: qHTS assay to identify small molecule antagonists of the thyrotropin-releasing hormone receptor (TRHR) signaling pathway (AID 1346877; active = well fitted inhibition curve with a large enough effect in the repeat runs, not every such curve was filed as active; note: series mostly up to about 51 µM)
Outline: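 Screening used HEK293 cells engineered with TRHR, with a brief 5 min room-temperature compound exposure preceding addition of TRH to 1 nM. The read-out was kinetic calcium-dye fluorescence, concentration-response from 15 doses in triplicate.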

[12] = target: Thyrotropin-releasing hormone receptor (Homo sapiens) (UniProt P34981); experiment: qHTS assay to identify small molecule agonists of the thyrotropin-releasing hormone receptor (TRHR) signaling pathway (AID 1346891; calls by dose curve;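 note: HEK293 cells expressing TRHR with calcium dye readout; series mostly up to about 58 µM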)
Outline: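 Overnight-plated (18 h, 37 °C, 5% CO2) TRHR-Hek293 cells; 2 h calcium dye at 37 °C; compound in DMSO; 3-min kinetic fluorescence read.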

[13] = Human pregnane X receptor (PXR) small molecule agonists, qHTS cell viability counter screen (AID 1346977); note: nearly all actives have a fitted effect of over 50% in size
Outline: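 After a 5hr pre-incubation, PXR-Luc HepG2 cells received compounds plus positive control in DMSO and were kept 24hr at 37C. Cell viability was quantified by fluorescence from CellTiter-Fluor added for the final hour.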

[14] = Caspase-3/7 induction in HepG2 cells by small molecules, qHTS assay (AID 1346978); note: nearly all actives have a fitted effect of over 15% in size
Outline: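 Wild-type HepG2 cells (2,000/well) were settled 5 h at 37 C, 5% CO2, then exposed to compounds in DMSO for 17 h. Caspase-3/7 activity was read by luminescence 30 min after adding Caspase-Glo 3/7 reagent at room temperature.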

[15] = Caspase-3/7 induction in CHO-K1 cells by small molecules, qHTS cell viability counter screen (AID 1346979); note: nearly all actives have a fitted effect of over 35% in size
Outline: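 Multiplexed with Caspase-Glo 3/7 in CHO-K1 cells, this counter screen added CellTiter-Fluor after 16hr of compound exposure and recorded fluorescence 1hr later.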

[16] = Caspase-3/7 induction in CHO-K1 cells by small molecules, qHTS assay (AID 1346980); note: nearly all actives have a fitted effect of over 15% in size
Outline: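 Wild-type cells were seeded at 1,500 per well and settled 5 hr at 37 C, 5% CO2, then exposed to DMSO-dissolved compounds for 17 hr. Caspase-Glo 3/7 reagent was added, and luminescence was read after 30min at room temperature.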

[17] = Caspase-3/7 induction in HepG2 cells by small molecules, qHTS cell viability counter screen (AID 1346981); note: series mostly up to about 92 µM; nearly all actives have a fitted effect of over 30% in size
Outline: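 Multiplexed with the caspase-3/7 assay: HepG2 cells, 16 hr compound treatment, CellTiter-Fluor viability detection by fluorescence.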

[18] = target: Nuclear receptor subfamily 1 group I member 2 (Homo sapiens) (UniProt O75469); experiment: Human pregnane X receptor (PXR) small molecule agonists, qHTS assay (AID 1346982); note: nearly all actives have a fitted effect of over 35% in size; note: potency is the fitted concentration of half-maximal effect
Outline: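 We seeded PXR-Luc HepG2 cells in assay medium containing 5% charcoal-stripped FBS, added compounds 5 hr later, incubated 24 hr, and read luminescence with ONE-Glo reagent.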

[19] = target: Nuclear receptor subfamily 1 group I member 2 (Rattus norvegicus) (UniProt Q9R1A7); experiment: Rat pregnane X receptor (rPXR) activation by small molecules, qHTS assay (AID 1346983); settings: rPXR luciferase reporter cells, One-Glo luminescence, 24 h; max activation: active compounds read high; note: nearly all actives have a fitted effect of over 20% in size
Outline: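 Cell-based rPXR luciferase reporter assay, 2,000 cells per well, rested 5hr at 37 C before compound addition in DMSO, then 24 hr at 37 C. One-Glo reagent was added and luminescence read after 30 min at room temperature.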
% is set by controls: 0 for no effect and ±100 for the full control effect.

Chain of Thyrotropin receptor (Homo sapiens) (P16473 whole entry, looked up): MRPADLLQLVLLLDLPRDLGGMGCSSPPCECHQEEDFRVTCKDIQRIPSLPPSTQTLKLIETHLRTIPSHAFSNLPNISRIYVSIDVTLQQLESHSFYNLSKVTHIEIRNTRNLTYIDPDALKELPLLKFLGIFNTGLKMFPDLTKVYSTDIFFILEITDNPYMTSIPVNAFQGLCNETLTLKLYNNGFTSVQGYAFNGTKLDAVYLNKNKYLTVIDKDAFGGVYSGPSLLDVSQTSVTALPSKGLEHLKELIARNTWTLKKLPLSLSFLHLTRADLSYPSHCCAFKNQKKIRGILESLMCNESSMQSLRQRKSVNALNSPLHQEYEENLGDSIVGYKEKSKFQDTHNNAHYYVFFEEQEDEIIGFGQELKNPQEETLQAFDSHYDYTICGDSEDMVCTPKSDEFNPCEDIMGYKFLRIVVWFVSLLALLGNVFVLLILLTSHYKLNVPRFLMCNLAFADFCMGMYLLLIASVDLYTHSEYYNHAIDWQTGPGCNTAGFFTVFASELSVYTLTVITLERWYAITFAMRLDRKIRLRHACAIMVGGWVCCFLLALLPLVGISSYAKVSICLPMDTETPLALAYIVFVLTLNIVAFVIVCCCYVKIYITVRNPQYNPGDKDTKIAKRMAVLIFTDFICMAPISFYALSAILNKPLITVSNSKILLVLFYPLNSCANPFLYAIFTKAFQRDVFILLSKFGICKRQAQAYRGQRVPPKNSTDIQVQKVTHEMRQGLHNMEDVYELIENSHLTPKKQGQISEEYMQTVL
Chain of Thyrotropin-releasing hormone receptor (Homo sapiens) (P34981 whole entry, looked up): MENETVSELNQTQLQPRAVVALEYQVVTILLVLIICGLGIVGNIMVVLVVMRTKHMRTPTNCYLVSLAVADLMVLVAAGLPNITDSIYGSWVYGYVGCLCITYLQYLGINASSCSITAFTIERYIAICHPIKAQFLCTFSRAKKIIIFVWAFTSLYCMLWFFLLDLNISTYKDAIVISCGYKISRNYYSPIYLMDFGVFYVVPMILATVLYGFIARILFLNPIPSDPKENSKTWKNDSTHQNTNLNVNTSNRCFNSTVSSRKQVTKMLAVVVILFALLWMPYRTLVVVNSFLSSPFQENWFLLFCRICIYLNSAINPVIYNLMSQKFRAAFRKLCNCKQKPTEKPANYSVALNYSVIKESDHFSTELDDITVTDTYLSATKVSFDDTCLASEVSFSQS
Chain of Nuclear receptor subfamily 1 group I member 2 (Homo sapiens) (O75469 whole entry, looked up): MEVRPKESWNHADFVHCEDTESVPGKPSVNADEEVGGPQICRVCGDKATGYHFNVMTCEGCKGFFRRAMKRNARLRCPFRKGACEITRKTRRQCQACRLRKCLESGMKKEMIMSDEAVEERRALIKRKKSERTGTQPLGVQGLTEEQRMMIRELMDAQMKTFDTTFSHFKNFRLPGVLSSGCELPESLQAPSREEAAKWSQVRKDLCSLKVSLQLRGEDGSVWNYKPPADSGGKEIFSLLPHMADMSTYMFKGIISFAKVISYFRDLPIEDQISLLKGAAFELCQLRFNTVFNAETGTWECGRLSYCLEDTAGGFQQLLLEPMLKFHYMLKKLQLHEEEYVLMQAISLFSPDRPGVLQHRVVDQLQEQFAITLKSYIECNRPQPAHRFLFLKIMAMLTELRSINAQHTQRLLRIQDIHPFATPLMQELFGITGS
Chain of Progesterone receptor (Homo sapiens) (P06401 whole entry, looked up): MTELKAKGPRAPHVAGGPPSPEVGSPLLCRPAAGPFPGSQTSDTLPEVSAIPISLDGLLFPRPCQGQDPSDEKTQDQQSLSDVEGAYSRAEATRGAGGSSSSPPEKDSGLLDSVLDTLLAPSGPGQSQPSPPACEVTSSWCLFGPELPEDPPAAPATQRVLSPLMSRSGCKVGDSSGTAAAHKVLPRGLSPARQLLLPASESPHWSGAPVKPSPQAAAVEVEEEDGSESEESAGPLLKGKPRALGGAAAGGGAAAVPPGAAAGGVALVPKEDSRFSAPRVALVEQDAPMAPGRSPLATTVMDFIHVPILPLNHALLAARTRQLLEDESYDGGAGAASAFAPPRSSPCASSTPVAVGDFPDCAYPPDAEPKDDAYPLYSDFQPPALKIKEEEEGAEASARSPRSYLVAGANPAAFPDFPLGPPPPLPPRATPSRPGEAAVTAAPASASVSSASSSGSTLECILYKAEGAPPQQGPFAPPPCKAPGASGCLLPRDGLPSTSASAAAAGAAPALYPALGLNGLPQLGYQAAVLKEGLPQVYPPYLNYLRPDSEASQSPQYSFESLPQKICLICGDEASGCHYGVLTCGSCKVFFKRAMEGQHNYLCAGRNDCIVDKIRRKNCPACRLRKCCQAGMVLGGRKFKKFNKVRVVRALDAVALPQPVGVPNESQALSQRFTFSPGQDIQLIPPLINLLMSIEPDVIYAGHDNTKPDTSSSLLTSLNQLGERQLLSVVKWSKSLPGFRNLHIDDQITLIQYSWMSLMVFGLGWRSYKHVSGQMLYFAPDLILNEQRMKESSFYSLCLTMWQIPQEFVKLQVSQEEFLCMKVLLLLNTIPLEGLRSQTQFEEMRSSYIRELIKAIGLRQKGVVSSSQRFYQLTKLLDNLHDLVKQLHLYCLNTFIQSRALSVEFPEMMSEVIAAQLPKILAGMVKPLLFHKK
Chain of Nuclear receptor subfamily 1 group I member 2 (Rattus norvegicus) (Q9R1A7 whole entry, looked up): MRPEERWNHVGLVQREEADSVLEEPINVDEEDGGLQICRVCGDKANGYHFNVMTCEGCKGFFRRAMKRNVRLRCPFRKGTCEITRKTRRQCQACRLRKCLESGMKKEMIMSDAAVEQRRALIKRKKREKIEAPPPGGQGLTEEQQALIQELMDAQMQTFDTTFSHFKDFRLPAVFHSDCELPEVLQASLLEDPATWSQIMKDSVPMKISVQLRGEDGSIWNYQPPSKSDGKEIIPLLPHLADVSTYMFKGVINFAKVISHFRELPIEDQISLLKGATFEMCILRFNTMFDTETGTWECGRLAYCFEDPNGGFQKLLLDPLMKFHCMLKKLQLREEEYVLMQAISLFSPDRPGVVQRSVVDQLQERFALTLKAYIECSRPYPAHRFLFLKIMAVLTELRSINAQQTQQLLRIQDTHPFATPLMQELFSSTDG

CO/N=C(/C(=O)N[C@@H]1C(=O)N2C(C(=O)O)=C(Cn3nnc(C)n3)CS[C@H]12)c1csc(N)n1
inactive: outcome [1] | outcome [2] | Potency [3] | Potency [4] | Potency [5] | Potency [6] | Potency [7] | outcome [8] | outcome [9] | outcome [10] | outcome [11] | outcome [12] | Potency [13] | outcome [14] | Potency [15] | outcome [16] | Potency [17] | Potency [18]

Cc1ccc(S(=O)(=O)NC(=O)NC2CCCCCCC2)cc1
inactive: outcome [1] | outcome [2] | Potency [3] | Potency [4] | Potency [5] | Potency [6] | Potency [7] | outcome [8] | outcome [9] | outcome [10] | outcome [11] | outcome [12] | Potency [13] | outcome [14] | outcome [16] | Potency [18] | max activation [19] -1.92%

C=C(C)C(=O)OC
inactive: outcome [1] | outcome [2] | Potency [3] | Potency [4] | Potency [5] | Potency [6] | Potency [7] | outcome [8] | outcome [9] | outcome [10] | Potency [13] | outcome [14] | Potency [15] | outcome [16] | Potency [17] | Potency [18]

C1=CCC(c2ccccc2)CC1 (configuration not stated)
inactive: outcome [1] | outcome [2] | Potency [3] | Potency [4] | Potency [5] | Potency [6] | Potency [7] | outcome [8] | outcome [9] | outcome [10] | outcome [11] | outcome [12] | Potency [13] | outcome [14] | Potency [15] | outcome [16] | Potency [18]

C/C=C(\C)C(=O)OCC/C=C\CC
inactive: outcome [1] | outcome [2] | Potency [3] | Potency [4] | Potency [5] | Potency [6] | Potency [7] | outcome [8] | outcome [9] | outcome [11] | outcome [12] | Potency [13] | outcome [14] | Potency [15] | outcome [16] | Potency [17] | Potency [18]

CCOC(=O)OCC/C(SC(=O)OCC)=C(\C)N(C=O)Cc1cnc(C)nc1N
inactive: outcome [1] | outcome [2] | Potency [3] | Potency [4] | Potency [5] | Potency [6] | Potency [7] | outcome [8] | outcome [9] | outcome [10] | Potency [13] | outcome [14] | Potency [15] | outcome [16] | Potency [17] | Potency [18]

O=C(O)Cc1cccc(-c2cc(CCCCCCc3ccc(O[C@H]4O[C@H](CO)[C@@H](O)[C@H](O)[C@@H]4O)c(-c4cccc(CC(=O)O)c4)c3)ccc2O[C@H]2O[C@H](CO)[C@@H](O)[C@H](O)[C@@H]2O)c1
inactive: cAMP activity change [1] -6.17% [at 0.349 µM] | activity change, negative = inhibition [2] -1.92% [at 0.349 µM] | activity change, negative = cytotoxicity [3] 4.6% [at 0.349 µM] | activation [4] 1.15% [at 0.349 µM] | activity change, negative = inhibition [5] 0.629% [at 0.348 µM] | activity change, negative = cytotoxicity [6] 8.15% [at 0.348 µM] | viability change, negative = cytotoxic [8] 10.9% [at 0.29 µM] | activity change, negative = cytotoxicity [9] 10.8% [at 0.29 µM] | activation [10] -0.374% [at 0.29 µM] | activity, negative = inhibition [11] 0.417% [at 0.194 µM] | activation [12] -0.342% [at 0.218 µM] | activity change, negative = cytotoxicity [13] 17.5% [at 0.349 µM] | caspase activation [14] 0.734% [at 0.349 µM] | activity change, negative = cytotoxicity [15] 2.17% [at 0.349 µM] | caspase-3/7 activation [16] 1.55% [at 0.349 µM] | activity change, negative = cytotoxicity [17] 2.65% [at 0.349 µM] | activation [18] -9.1% [at 0.349 µM]

c1ccc(CNc2ncnc3nc[nH]c23)cc1
inactive: outcome [1] | outcome [2] | Potency [3] | Potency [4] | Potency [5] | Potency [6] | outcome [8] | outcome [9] | outcome [11] | outcome [12] | outcome [14] | Potency [15] | outcome [16] | Potency [17]

NC(Cc1c[nH]c2ccccc12)C(=O)O (configuration not stated)
inactive: outcome [1] | outcome [2] | Potency [3] | Potency [4] | Potency [5] | Potency [6] | Potency [7] | outcome [8] | outcome [9] | outcome [10] | outcome [11] | outcome [12] | Potency [13] | outcome [14] | Potency [15] | outcome [16] | Potency [18]

CCCCCCCCCCCCCCCCI
inactive: cAMP activity change [1] 5% [at 18.9 µM] | activity change, negative = inhibition [2] -4.61% [at 19 µM] | activity change, negative = cytotoxicity [3] -3.61% [at 19 µM] | activation [4] 0.0661% [at 19 µM] | activity change, negative = inhibition [5] -3.13% [at 18.9 µM] | activity change, negative = cytotoxicity [6] 17.5% [at 18.9 µM] | activity change, negative = cytotoxicity [7] -9.05% [at 19 µM] | viability change, negative = cytotoxic [8] -2.44% [at 15.8 µM] | activity change, negative = cytotoxicity [9] 0.0425% [at 15.8 µM] | activation [10] 1.65% [at 15.8 µM] | activity change, negative = cytotoxicity [13] 1.52% [at 19 µM] | caspase activation [14] 0.99% [at 19 µM] | activity change, negative = cytotoxicity [15] 4.85% [at 19 µM] | caspase-3/7 activation [16] -0.405% [at 19 µM] | activity change, negative = cytotoxicity [17] 7.09% [at 19 µM] | activation [18] 0.718% [at 19 µM]

CC(C)=CC(C)(C)C
inactive: outcome [1] | outcome [2] | Potency [3] | Potency [4] | Potency [5] | Potency [6] | Potency [7] | outcome [9] | outcome [10] | outcome [11] | outcome [12] | Potency [13] | outcome [14] | Potency [15] | outcome [16] | Potency [17] | Potency [18]

C[CH2][Ge]([Cl])([CH2]C)[CH2]C
inactive: outcome [1] | outcome [2] | Potency [3] | Potency [4] | Potency [5] | Potency [6] | outcome [8] | outcome [9] | outcome [10] | outcome [11] | outcome [12] | Potency [13] | outcome [14] | Potency [15] | outcome [16] | Potency [18]

CCNC(=O)/C=C/c1cccc(Br)c1
inactive: outcome [1] | outcome [2] | Potency [3] | Potency [4] | Potency [5] | Potency [6] | Potency [7] | outcome [8] | outcome [9] | outcome [10] | outcome [11] | outcome [12] | Potency [13] | outcome [14] | Potency [15] | outcome [16] | Potency [17] | max activation [19] 11.4%
active: Potency [18] 26.6 µM

C=C(C)[C@@H]1CC[C@@H](C)C[C@@H]1O
inactive: outcome [1] | outcome [2] | Potency [3] | Potency [4] | Potency [5] | Potency [6] | Potency [7] | outcome [8] | outcome [9] | outcome [10] | Potency [13] | outcome [14] | Potency [15] | Potency [17] | Potency [18]
